# The panel holds about 83,000 compounds, 20% with a hit somewhere; the sample as a whole holds those more often.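 Method: cells in 96-well plates; compound added at one concentration; 48 h incubation; percent growth measured; values under 10 scored active.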 Unmarked numbers belong to inactive results. Active and inactive are the calls of the source.
# Tested on: UO-31 renal
# Assay: NCI-60 one-dose screen, 48 h (100 = growth as untreated, 0 = no growth, -100 = all killed)
# Conditions: 10 µM unless noted
row,Compound,growth
1,CC(C)(C)c1ccc2oc(=O)n(SC(Cl)(Cl)Cl)c2c1,94.9%
2,COc1ccc2nc(-c3ccc(Cl)cc3)cc(-c3nnc(SC/C(=N/O)c4ccccc4)o3)c2c1,89.7%
3,CCOC(=O)c1c(-c2ccc(O)cc2)c(C#N)c2c(C#N)c(N)nn2c1N,69.9%
4,C=CCn1c(SCC(=O)Nc2ccc(C(=O)/C=C/c3cc(OC)c(OC)c(OC)c3)cc2)nnc1-c1ccc(Cl)cc1,26.5%
5,CCOC(=O)c1ccc(Nc2ncnc3ccc(NC(=O)c4ccccc4)cc23)cc1,72.6%
6,CCOC(=O)c1cnn(-c2nc(-c3ccc(F)cc3)c(C#N)c(N3CCOCC3)n2)c1N,74.1%
7,CSc1nc(-c2ccc(F)cc2)c(C#N)c(N2CCOCC2)n1,80.3%
8,c1ccc(Sc2ncccn2)nc1,87.9%
9,COc1ccc(/C=C/C(=O)/C=C(/C=C/c2ccc(OC)c(OC)c2)OB(F)F)cc1OC,40%
10,Cc1cccc(NC(=O)c2sc3nc4c(cc3c2N)CN(Cc2ccccc2)CC4)c1C,51%
11,Nc1c(C(=O)Nc2cccc3ccccc23)sc2nc3c(cc12)CCCCCC3,55%
12,O=C1c2ccccc2C(=O)c2c1oc1c2c(=O)[nH]c2ccccc21,60.4%
13,C=CCn1c(CN2CCN(c3cc4c(cc3F)c(=O)c(C(=O)O)cn4C3CC3)CC2)n[nH]c1=S,83.7%
14,COc1cccc2c1-c1ccccc1C2=O,47.1%
15,COc1ccc2cc(/C=C3\N=C(c4cc(OC)c(OC)c(OC)c4)OC3=O)c(OC)nc2c1,95.8%
16,C=CCn1c(SCC(=O)Nc2ccc(C(=O)/C=C/c3cc(OC)c(OC)c(OC)c3)cc2)nnc1-c1ccccc1,78.3%
17,O=C(CCCC(=O)Nc1ccc(-n2nnc3cc(Cl)c(Cl)cc32)cc1)Nc1ccc(-n2nnc3cc(Cl)c(Cl)cc32)cc1,79.8%
18,COc1ccc(Nc2cc(NC(=O)CNc3cc(OC)c(Cl)c(OC)c3Cl)ncn2)cc1,59.6%
19,COc1cc(NC(=O)Nc2cnc(Nc3ccc(N4CCOCC4)cc3)nc2Oc2ccc(C(F)(F)F)cc2)cc(OC)c1,84.7%

row,Compound,growth
1,CCCCN(CCCC)CC(CN(CC)CC)OC(=O)Nc1ccccc1 (stereo unspecified),69.7%
2,N#Cc1ccc(N2Cc3cc(Cl)ccc3OC3=C2C(=O)N(Cc2ccccc2)C3=O)cc1,-90.5% (active)
3,Nc1c(C(=O)Nc2cccc3ccccc23)sc2nc3c(cc12)CCCCC3,51.9%
4,Cc1cc(C)cc(Nc2nccc(-c3c(-c4ccc(F)cc4)ncn3C3CCNCC3)n2)c1,-28.6% (active)
5,Nc1c(C(=O)Nc2cccc3ccccc23)sc2nc3c(cc12)COCC3,77%
6,CC(C)Cc1cc(CNC(=O)C2[C@H]3CN(C(=O)c4ccccc4)C[C@@H]23)nn1-c1ccccc1 (stereo partly specified),74.9%
7,O=C1c2ccccc2C(=O)c2c1oc1c2c(=O)[nH]c2ccc(Cl)cc21,-54.9% (active)
8,C=C1C(=O)O[C@H]2[C@H]1CC/C(C=Nc1c(N)cc(F)cc1Br)=C\CC[C@@]1(C)O[C@@H]21,53.5%
9,Nc1ccc2c(c1)C(=O)C(=O)c1c-2nc2ccccn12,-40.8% (active)
10,C#C[C@@]1(O)[C@@H](CO)O[C@@H](n2cc(F)c3c(N)ncnc32)[C@@H]1O,-15.5% (active)
11,C=C(C)[C@@H]1CCC=C2CC[C@]3(C)[C@H](CC[C@@H]4[C@@]5(C)CCCNC(C)(C)[C@@H]5CC[C@]43C)[C@H]21,75.4%
12,COc1ccc(/C=C/C(=O)C(CC2CCC2)C(=O)/C=C/c2ccc(OC)c(OC)c2)cc1OC,-98.1% (active)
13,CCOC(=O)C1=C(C)n2nc(CC#N)c(C#N)c2NC1c1ccc(CC)cc1 (stereo unspecified),65.4%
14,CCCCc1ccc(N=Nc2ccc(OCC[N+](C)(C)C)cc2)cc1,88.1%
15,CC(C)NS(=O)(=O)c1cccc(-c2ccc3c4c(n(CCCN(C)C)c(=O)c3c2)-c2ccccc2C4=O)c1,91%
16,COc1ccc2[nH]c(=O)c(/C=C/C(=O)c3ccccc3OC)cc2c1,23.6%
17,CCOC(=O)c1c(C)nc2c(c1N)/C(=C/c1cccs1)C(=O)N2Cc1ccccc1,45.6%
18,C/C(=N/Nc1nc2ccccc2n1C)c1ccccn1,-16.4% (active)
19,CC(C)NS(=O)(=O)c1cccc(-c2ccc3c(=O)n(CCCN)c4c(c3c2)C(=O)c2ccccc2-4)c1,93.2%

# Tested on: TK-10 renal
# Assay: as above
# Conditions: 10 µM unless noted
row,Compound,growth
1,CC(C)(C)c1ccc2oc(=O)n(SC(Cl)(Cl)Cl)c2c1,92.4%
2,COc1ccc2nc(-c3ccc(Cl)cc3)cc(-c3nnc(SC/C(=N/O)c4ccccc4)o3)c2c1,75%
3,CCOC(=O)c1c(-c2ccc(O)cc2)c(C#N)c2c(C#N)c(N)nn2c1N,82.8%
4,C=CCn1c(SCC(=O)Nc2ccc(C(=O)/C=C/c3cc(OC)c(OC)c(OC)c3)cc2)nnc1-c1ccc(Cl)cc1,35.9%
5,CCOC(=O)c1ccc(Nc2ncnc3ccc(NC(=O)c4ccccc4)cc23)cc1,65.4%
6,CCOC(=O)c1cnn(-c2nc(-c3ccc(F)cc3)c(C#N)c(N3CCOCC3)n2)c1N,64%
7,CSc1nc(-c2ccc(F)cc2)c(C#N)c(N2CCOCC2)n1,104%
8,c1ccc(Sc2ncccn2)nc1,109%
9,COc1ccc(/C=C/C(=O)/C=C(/C=C/c2ccc(OC)c(OC)c2)OB(F)F)cc1OC,36.9%
10,Cc1cccc(NC(=O)c2sc3nc4c(cc3c2N)CN(Cc2ccccc2)CC4)c1C,59%
11,Nc1c(C(=O)Nc2cccc3ccccc23)sc2nc3c(cc12)CCCCCC3,55.3%
12,O=C1c2ccccc2C(=O)c2c1oc1c2c(=O)[nH]c2ccccc21,97.5%
13,C=CCn1c(CN2CCN(c3cc4c(cc3F)c(=O)c(C(=O)O)cn4C3CC3)CC2)n[nH]c1=S,88.9%
14,COc1cccc2c1-c1ccccc1C2=O,66.7%
15,COc1ccc2cc(/C=C3\N=C(c4cc(OC)c(OC)c(OC)c4)OC3=O)c(OC)nc2c1,106%
16,C=CCn1c(SCC(=O)Nc2ccc(C(=O)/C=C/c3cc(OC)c(OC)c(OC)c3)cc2)nnc1-c1ccccc1,108%
17,O=C(CCCC(=O)Nc1ccc(-n2nnc3cc(Cl)c(Cl)cc32)cc1)Nc1ccc(-n2nnc3cc(Cl)c(Cl)cc32)cc1,84%
18,COc1ccc(Nc2cc(NC(=O)CNc3cc(OC)c(Cl)c(OC)c3Cl)ncn2)cc1,93.1%
19,COc1cc(NC(=O)Nc2cnc(Nc3ccc(N4CCOCC4)cc3)nc2Oc2ccc(C(F)(F)F)cc2)cc(OC)c1,116%

row,Compound,growth
1,CCCCN(CCCC)CC(CN(CC)CC)OC(=O)Nc1ccccc1 (stereo unspecified),85.5%
2,N#Cc1ccc(N2Cc3cc(Cl)ccc3OC3=C2C(=O)N(Cc2ccccc2)C3=O)cc1,-66.3% (active)
3,Nc1c(C(=O)Nc2cccc3ccccc23)sc2nc3c(cc12)CCCCC3,62.8%
4,Cc1cc(C)cc(Nc2nccc(-c3c(-c4ccc(F)cc4)ncn3C3CCNCC3)n2)c1,17.8%
5,Nc1c(C(=O)Nc2cccc3ccccc23)sc2nc3c(cc12)COCC3,96.4%
6,CC(C)Cc1cc(CNC(=O)C2[C@H]3CN(C(=O)c4ccccc4)C[C@@H]23)nn1-c1ccccc1 (stereo partly specified),73.2%
7,O=C1c2ccccc2C(=O)c2c1oc1c2c(=O)[nH]c2ccc(Cl)cc21,-42.1% (active)
8,C=C1C(=O)O[C@H]2[C@H]1CC/C(C=Nc1c(N)cc(F)cc1Br)=C\CC[C@@]1(C)O[C@@H]21,81.7%
9,Nc1ccc2c(c1)C(=O)C(=O)c1c-2nc2ccccn12,115%
10,C#C[C@@]1(O)[C@@H](CO)O[C@@H](n2cc(F)c3c(N)ncnc32)[C@@H]1O,3.69% (active)
11,C=C(C)[C@@H]1CCC=C2CC[C@]3(C)[C@H](CC[C@@H]4[C@@]5(C)CCCNC(C)(C)[C@@H]5CC[C@]43C)[C@H]21,104%
12,COc1ccc(/C=C/C(=O)C(CC2CCC2)C(=O)/C=C/c2ccc(OC)c(OC)c2)cc1OC,-32.8% (active)
13,CCOC(=O)C1=C(C)n2nc(CC#N)c(C#N)c2NC1c1ccc(CC)cc1 (stereo unspecified),109%
14,CCCCc1ccc(N=Nc2ccc(OCC[N+](C)(C)C)cc2)cc1,31.3%
15,CC(C)NS(=O)(=O)c1cccc(-c2ccc3c4c(n(CCCN(C)C)c(=O)c3c2)-c2ccccc2C4=O)c1,114%
16,COc1ccc2[nH]c(=O)c(/C=C/C(=O)c3ccccc3OC)cc2c1,42%
17,CCOC(=O)c1c(C)nc2c(c1N)/C(=C/c1cccs1)C(=O)N2Cc1ccccc1,90.1%
18,C/C(=N/Nc1nc2ccccc2n1C)c1ccccn1,36.8%
19,CC(C)NS(=O)(=O)c1cccc(-c2ccc3c(=O)n(CCCN)c4c(c3c2)C(=O)c2ccccc2-4)c1,96.8%

# Reference: PubChem BioAssay (NCI)
